# Reference: PubChem BioAssay (NCATS)
# Records with an inconclusive call do not appear. The source made the active and inactive calls. Calls follow the shape of the dose curve; as a rule, active = well fitted inhibition curve with a large enough effect; inconclusive = small, poorly fitted or top-dose-only effect; inactive = no such curve, though single readings can be large or run the other way. Non-standard residues stand in square brackets, D forms with d. Residues, ends and D or L forms follow the SMILES beside them.
# Experiment: BET inhibitor-based combinations targeting novel dependencies in MECOM-rearranged (r) AML: SET-2 cell line (AID 2202231); also: nearly all actives have a fitted effect of over 35% in size;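 as to viability: plate controls were DMSO treated cells for no effect and wells without cells for full effect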
# Settings: SET-2 AML cells viability, CellTiter-Glo luminescence, 48 h; viability: active compounds read low, series mostly up to about 46 µM
# How it was run: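 500 cells/well; 11-pt dose curve; 48 h, standard incubator; CellTiter-Glo luminescence after 15 min RT; DMSO/empty-well normalization; AUC plus Z-AUC (mean-centered within each line).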
# Potency is read from the fitted curve at half-maximal effect.
SMILES,Potency,viability
COC1CCC(N2C(=O)CNc3ncc(-c4ccc(C(C)(C)O)nc4)nc32)CC1 (stereo not given),7420 nM (active),
N[C@@H]1CN(c2c(F)cc3c(=O)c(C(=O)O)cn([C@@H]4C[C@@H]4F)c3c2Cl)CC12CC2,,105% (inactive)
C[C@H]1O[C@H](O[C@H]2[C@H](O)[C@@H](O)[C@@H](O[C@H]3[C@H](O)[C@@H](O)C(O)O[C@@H]3CO)O[C@@H]2CO)[C@H](O)[C@@H](O)[C@@H]1N[C@H]1C=C(CO)[C@@H](O)[C@H](O)[C@H]1O (stereo not given in full),,101% (inactive)
CC(C)C[C@@H]1NC(=O)[C@@H](C(C)C)NC(=O)[C@@H]2CCCN2C(=O)[C@@H](CC(=O)O)NC(=O)[C@@H](Cc2c[nH]c3ccccc23)NC1=O (cyclo(L[dW][dD]P[dV])),,110% (inactive)
Cc1cnc(NC(=O)c2cc(Oc3cnc(C(=O)N(C)C)nc3)c3cc(C)oc3c2)cn1,,126% (inactive)
CC(C)(CO)n1cc(C(=O)c2cncc(NC(=O)Cc3ccc(Cl)cn3)c2)c2cnc(N)nc21,,125% (inactive)
CN1CCC(c2c(O)cc(O)c3c(=O)cc(-c4ccccc4Cl)oc23)C1CO (stereo not given),1320 nM (active),
CN[C@@H]1[C@@H](O)[C@@H](O[C@@H]2[C@@H](O)[C@H](O[C@H]3O[C@H](CN)[C@@H](O)[C@H](O)[C@H]3O)[C@@H](N)C[C@H]2NC(=O)C(O)CN)OC[C@]1(C)O (stereo not given in full),,116% (inactive)
CCCCCCCOc1ccc(CCC(N)(CO)CO)cc1C(F)(F)F,18600 nM (active),
O=C(O)CNC(=O)c1nc(Cl)c2ccccc2c1O,,122% (inactive)
CCOc1ccc(-n2c([C@@H](C)N(Cc3cccnc3)C(=O)Cc3ccc(F)c(C(F)(F)F)c3)nc3ncccc3c2=O)cc1,,112% (inactive)
COc1cccc2c1C(=O)c1c(O)c3c(c(O)c1C2=O)C[C@@](O)(/C(CO)=N/NC(=O)CCCCCN1C(=O)C=CC1=O)C[C@@H]3O[C@H]1C[C@H](N)[C@H](O)[C@H](C)O1,2950 nM (active),
Cc1ccc(-n2[nH]c(C)c(N=Nc3cccc(-c4cccc(C(=O)O)c4)c3O)c2=O)cc1C,,109% (inactive)
C[C@]12CC[C@H](O)CC1=CC[C@@H]1[C@@H]2CC[C@]2(C)C(c3cccnc3)=CC[C@@H]12,,107% (inactive)
CCCNC(=O)c1cn2ncnc(Nc3cc(C(=O)NC4CC4)ccc3C)c2c1C,,99.9% (inactive)
CCOCOC[C@H](C[C@H](C)C(=O)NO)NC(=O)c1ccc(Oc2ccccc2)cc1,,117% (inactive)
COc1cc(/C=C/C(=O)CC(=O)/C=C/c2ccc(O)c(OC)c2)ccc1O,20900 nM (active),
COc1ccc(N2C(=O)N(c3c(C)cccc3Cl)Cc3cnc(Nc4ccc(C5CCN(C)CC5)cc4OC)nc32)nc1,16600 nM (active),
COc1cc(Nc2cnc(C#N)c(O[C@H](C)CN(C)C)n2)ncc1-c1cnn(C)c1,3720 nM (active),
CNC1CCCN(c2c(F)cc3c(=O)c(C(=O)O)cn(C4CC4)c3c2OC)C1 (stereo not given),,112% (inactive)

SMILES,Potency,viability
CN(C)C(=O)COC(=O)Cc1ccc(OC(=O)c2ccc(N=C(N)N)cc2)cc1,,115% (inactive)
OC1CCC([C@H](O)C[C@H]2c3c(F)cccc3-c3cncn32)CC1 (stereo not given in full),,118% (inactive)
COc1nnc2ccc(N3CCC(c4ccc(OCCN5CCN(C)C(=O)[C@H]5C)cc4)CC3)nn12,148 nM (active),
CC[C@@]1(O)C(=O)OCc2c1cc1n(c2=O)Cc2c-1nc1ccccc1c2CCNC(C)C,16.6 nM (active),
C/C(=N\NC(=S)N1CCC1)c1ccccn1,59 nM (active),
O=C(O)CCNc1cc(N2CCc3ccccc3CC2)nc(-c2cccnc2)n1,,116% (inactive)
C[C@@H](OC[C@@]1(c2ccccc2)CC[C@]2(CCC(=O)N2)CN1)c1cc(C(F)(F)F)cc(C(F)(F)F)c1,20900 nM (active),
CNCCCOc1cc(F)c(-c2c(Cl)nc3ncnn3c2N[C@@H](C)C(F)(F)F)c(F)c1,148 nM (active),
CC(=O)c1cc2c(o1)C(=O)c1ccccc1C2=O,2630 nM (active),
COc1cc(N2CCN(C)CC2)ccc1Nc1ncc2c(n1)N(C)c1ccccc1C(=O)N2C,16600 nM (active),
CC(C)(C)NC(=O)c1cncn1C1CCN(c2ccc(-c3nnc(C(F)(F)F)o3)cn2)CC1,16600 nM (active),
O=[N+]([O-])c1ccc(O)c2ncccc12,16600 nM (active),
COc1cc([C@@H]2c3cc4c(cc3[C@@H](O[C@@H]3O[C@@H]5CO[C@@H](c6cccs6)O[C@H]5[C@H](O)[C@H]3O)[C@H]3COC(=O)[C@H]23)OCO4)cc(OC)c1O,1180 nM (active),
CO[C@H]1/C=C\C=C(\C)C(=O)NC2=CC(=O)C(NCCN(C)C)=C(C[C@@H](C)C[C@H](OC)[C@H](O)[C@@H](C)/C=C(/C)[C@@H]1OC(N)=O)C2=O,2950 nM (active),
CC(C)(S)[C@@H](N)C(=O)O,,116% (inactive)
Cc1nc2ccc(CN(C)c3ccc(C(=O)N[C@@H](CCC(=O)O)C(=O)O)s3)cc2c(=O)[nH]1,46.8 nM (active),
C[C@]12CCC3[C@@H](CC[C@H]4NC(=O)C=C[C@]34C)[C@@H]1CC[C@@H]2C(=O)Nc1cc(C(F)(F)F)ccc1C(F)(F)F (stereo not given in full),,118% (inactive)
CCCS(=O)(=O)c1nc(NC2CC2)cc(-c2ccc3c(ccn3C3CC(C)(C)NC(C)(C)C3)c2)n1,2210 nM (active),
CCCc1nc(C)c2c(=O)[nH]c(-c3cc(S(=O)(=O)N4CCN(CC)CC4)ccc3OCC)nn12,,114% (inactive)
CC1(C)O[C@@H]2C[C@H]3[C@@H]4C[C@H](F)C5=CC(=O)C=C[C@]5(C)[C@H]4[C@@H](O)C[C@]3(C)[C@]2(C(=O)CO)O1,,108% (inactive)
